Sampled rows, rich in hits. Any-hit rate of the full collection: about 2.2%.
Nrf2 activator: Nrf2 pathway activation. AREc32 ARE-luciferase reporter (MCF7-derived line), luminescence, 24 h. Potency, µM (top dose mostly 46.1 µM), without a hit: at the highest dose activation, actives largely listed as activators. actives 0.31% (n = 410,000). AID 624171; further: % of control where 0% means no effect; nearly all actives have a fitted effect of over 65% in size
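Quantitative high-throughput format: AREc32 reporter cells, 1000 per well, received compound by pin transfer and were incubated 24 hr at 37 deg C, 5% CO2, before Steady-Glo luminescence detection.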
Pin1 inh: human Pin1 inhibition; Pin1 FP peptide displacement, HiFluor488, 10 min; AID 504891; Potency, µM (highest dose often 115 µM), for the others: at the top dose activity, negative = inhibition, usual class: inhibitors; Q13526; actives 0.009% (n = 390,000); active means well fitted inhibition curve with a large enough effect in the polarisation, with a control signal flat, not every such curve was filed as active; inconclusive means small, poorly fitted or top-dose-only effect, or effect the other way, or a change in a side signal; inactive means no such curve, though single readings can be large or run the other way; the % refers to the polarisation; further: on the % scale 0 is the no-effect control and ±100 the full control effect
Target sequence (Q13526 whole entry, looked up): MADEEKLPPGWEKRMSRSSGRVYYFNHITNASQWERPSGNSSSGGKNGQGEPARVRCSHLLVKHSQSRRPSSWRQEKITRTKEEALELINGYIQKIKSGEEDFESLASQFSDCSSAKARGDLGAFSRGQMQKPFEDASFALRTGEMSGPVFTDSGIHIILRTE
Nrf2 block: Nrf2 pathway inhibition; Potency, µM (doses to about 46 µM), for inactives: top-dose activity change, negative = inhibition, most hits filed as inhibitors; actives 2.1% (n = 360,000); AID 504444; A549 ARE-Fluc reporter, luciferase luminescence, 18-24 h; further: on the % scale 0 is the no-effect control and ±100 the full control effect; nearly all actives have a fitted effect of over 60% in size
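Nrf2 function is reported as luminescence of an ARE-controlled luciferase in A549 cells. Compounds were tested at several concentrations, and a CellTiter-Fluor read on the same wells flagged cytotoxicity.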
A549 viability: kills or reduces viability of A549 cells in Nrf2 counter-screen; Potency, µM (titrated, usually from 46 µM), for inactives: at the top dose activity change, negative = cytotoxicity, actives largely listed as inhibitors; A549 ARE-Fluc cells, CellTiter-Fluor viability, 18-24 h; actives 0.16% (n = 390,000); further: on the % scale 0 is the no-effect control and ±100 the full control effect
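A549 ARE_Fluc cells in 5% FBS OPTI-MEM were exposed to compounds in concentration-response for 18-24 h at 37 deg C. Viability was read by CellTiter-Fluor fluorescence (Ex 405/Em 525) after 30 min, before the luciferase read.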
Numbers without * were called inactive; ? = inconclusive; nt = no result given. Unless noted, the call rests on the fitted dose curve; in most records, active means well fitted curve in the direction sought with a large enough effect; inconclusive means small, poorly fitted or top-dose-only effect, or another doubt; inactive means no such curve, though single readings can be large; an effect the other way counts as inactive or inconclusive. Potency means the concentration at half of the fitted maximal effect.

SMILES | Nrf2 activator | Pin1 inh | Nrf2 block | A549 viability
NC(=O)C1CCN(c2nccc(-c3ccc4c(c3)OCCO4)n2)CC1 | nt | -2.2% | nt | nt
CSc1nn(CC(=O)Nc2cc(C)ccc2C)c(N)c1S(=O)(=O)c1ccccc1 | -0.4% | -0.3% | 20.6µM* | -3.9%
O=C(COc1ccc(Cl)cc1Cl)NCC1(N2CCOCC2)CCCCC1 | 0.1% | -4.9% | 23.1µM* | -0.5%
CC(C)COc1ccc(C(=O)Nc2sc3c(c2C(=O)O)CC(C)(C)OC3)cc1 | -0.1% | -7.7% | 5.8µM* | ?
O=C(c1ccc2c(c1)OCO2)c1cn(Cc2ccc(Cl)cc2)c2ccc(F)cc2c1=O | 2.8% | 14.3% | ? | -28.2%
O=C(N/N=C(\Cc1ncc[nH]1)c1ccccc1)c1ccncc1 | 2.0% | 1.8% | -14.7% | 0.9%
O=C(NCc1ccccc1)C1CCN(c2nc(-c3ccc(Br)cc3)cs2)CC1 | nt | 14.8% | nt | nt
Cc1cccc(Cl)c1NC(=O)N1CCN(c2ccnc3cc(Cl)ccc23)CC1 | 0.4% | -2.3% | 9.2µM* | -11.1%
COc1ccccc1NC(=O)CN1C(=O)C(c2ccc(F)cc2)=NC12CCCCC2 | 3.6% | 0.5% | 16.4µM* | -6.3%
O=C(c1noc2c1CCCCC2)N1CCN(c2ccc(Cl)cc2)CC1 | -0.6% | -1.0% | 8.2µM* | -0.5%
COc1ccc(Cl)cc1-c1nc(-c2ccncc2)no1 | 6.31µM* | 15.6% | ? | 0.0%
O=C(c1ccc([N+](=O)[O-])s1)N1CCN(c2ccccc2)CC1 | -2.7% | 1.3% | 20.6µM* | ?
Cc1cc(S(=O)(=O)Nc2cc(C)c(O)c(C)c2)c(C)s1 | ? | 5.2% | 10.3µM* | -6.0%
Cc1cn(C2CC3OCC(NC(=O)C4CCCN4C(=O)OC(C)(C)C)C3O2)c(=O)[nH]c1=O (stereo not drawn) | nt | 0.2% | ? | -2.5%
COc1cc(-c2ccc3ncnc(NCc4nc(C)cs4)c3c2)cc(OC)c1OC | nt | -7.3% | ? | -2.3%
CC(C)C(=O)Nc1c(C(=O)N2CCN(c3ccccc3F)CC2)oc2ccccc12 | 0.6% | 16.4% | 4.7% | 1.1%
CN1C(=O)Cc2cc([S+](=O)([O-])N3CCN([S+](=O)([O-])c4c(F)cccc4F)CC3)ccc21 | nt | -0.9% | 15.5% | -7.7%
O=C(CSc1nccc(-c2cccs2)n1)Nc1ccc(F)c(Cl)c1 | 7.94µM* | -2.9% | ? | -1.3%
Cc1ccc2nc(NC(=O)CSc3cc(C)[nH]c(=O)n3)sc2c1 | -0.5% | 101.1% | nt | 4.8%
COc1ccc(CC(=O)Nc2ccc(-c3cn4cccc(C)c4n3)cc2)cc1OC | 7.4% | 69.9% | 7.31µM* | 2.5%
COC(CNC(=O)CNC(=S)N(Cc1ccccc1)Cc1cccs1)OC | 2.2% | -1.5% | 8.2% | 2.4%
Cc1cccc(N2CCN(CC(=O)Nc3ccccc3[N+](=O)[O-])CC2)c1C | -0.3% | ? | 20.6µM* | -11.1%
CCc1ccc2oc(-c3cc(N=Cc4cccc(OC)c4O)ccc3O)nc2c1 | 10µM* | -0.5% | ? | -10.7%
O=C(Cn1ccc2cc(S(=O)(=O)N3CCCCCC3)ccc21)NCCc1ccc(Cl)cc1 | 5.8% | 16.1% | 25.9µM* | -2.0%
CC1CCN(Cc2c(C(=O)N/N=C/c3ccc(OC(C)C)cc3)nnn2-c2nonc2N)CC1 | 4.1% | 5.3% | 23.1µM* | ?
SMILES | Nrf2 activator | Pin1 inh | Nrf2 block | A549 viability
O=S(=O)(Cc1ccccc1)N1CCN(c2nc(-c3cccs3)nc3ccccc23)CC1 | nt | 5.9% | ? | -4.4%
CC1(C)CC(=O)C=C(NC2=CC3OC(c4ccccc4)OCC3OC2=O)C1 (stereo not drawn) | 8.5% | 9.8% | 16.4µM* | ?
COc1ccc(S(=O)(=O)N2CCN(C(=O)c3cc(-c4ccc(Br)cc4)n[nH]3)CC2)cc1OC | 2.8% | 18.9% | 20.6µM* | -13.1%
CC1(C)CC(=O)C2=C(C1)NC(SCC(=O)Nc1ccccc1)=C(C#N)C2c1ccco1 (stereo not drawn) | 4.9% | 44.0% | ? | -23.1%
COc1ccc(F)cc1S(=O)(=O)NCCc1csc2nc(-c3cccc(C)c3)nn12 | 12.8% | -2.6% | nt | ?
Cc1n[nH]c(=S)n1/N=C/c1ccc(-c2ccccc2[N+](=O)[O-])o1 | 10µM* | -8.4% | nt | ?
CCc1ccccc1N1C(=O)N(CC(=O)c2ccc(Cl)cc2)c2ccccc2S1(=O)=O | 2.2% | 5.7% | nt | 5.2%
Cn1ccnc1/C(=N\NC(=O)c1ccccc1)c1cccc([N+](=O)[O-])c1 | 2.7% | -2.5% | 9.6% | 2.9%
Cc1ccccc1-c1noc(CSc2nc3ccccc3[nH]2)n1 | 0.3% | 20.0% | 18.4µM* | -4.9%
O=S(=O)(c1ccccc1F)N1CCN(c2nc(-c3cccs3)nc3ccccc23)CC1 | nt | -0.3% | -7.0% | -0.4%
COc1cccc(-c2nnc3n2N=C(c2ccc(OC)cc2OC)CS3)c1 | nt | 40.8% | ? | ?
CCOC(=O)C1CCN(c2ncc(-c3ccc4c(c3)OCCCO4)s2)CC1 | nt | -2.1% | nt | nt
CCCCOc1ccc(NC(=O)CSc2ccc(C(=O)O)cn2)cc1 | 0.6% | -8.2% | 3.9% | -9.2%
Cc1cc(C)c2nc(N3CCCC(C(=O)NCc4cccc(Cl)c4)C3)sc2c1 (stereo not drawn) | 4.2% | 1.2% | ? | 0.8%
CCOc1ccc(CNC(=O)c2cc3c(s2)-c2ccccc2OC3)cc1 | -0.4% | 19.3% | -20.4% | 5.3%
COc1ccc(-c2c(C3C4C=CCCC4(C)C(=O)N3Cc3ccccc3)ccc3ccccc23)cc1 (stereo not drawn) | nt | 0.3% | -5.4% | -0.9%
Cc1cccc(OCC(=O)Nc2ccc(N3CCN(C(=O)c4ccco4)CC3)cc2)c1C | -0.3% | -6.8% | -1.1% | 3.2%
CC12CCC(=O)C=C1CCC1C2CCC2(C)C1CCC2(O)C(=O)CO (stereo not drawn) | -0.3% | -5.2% | ? | -15.1%
CCCCC[C@H]1CN(CCc2ccccc2)C(=O)[C@@H]1CC(=O)NCc1ccc(OC)cc1 | 5.3% | ? | 25.9µM* | ?
CC(C)c1ccc(S(=O)(=O)N2CCN(Cc3cccc(F)c3)CC2)cc1 | -0.1% | 5.5% | nt | 22.5%
COc1ccc(CCNc2nc(C)nc3c2oc2ccccc23)cc1OC | 4.1% | 0.6% | 18.4µM* | ?
O=C(OCC#CCSc1nnc(-c2cccc3ccccc23)o1)c1sc(Cl)c(Cl)c1Cl | nt | -5.2% | 26.5% | -0.5%
COC(=O)c1ccc(NC(=O)c2ccc(CN3CCOCC3)cc2)cc1 | 0.1% | 2.6% | 9.2µM* | -5.2%
Cc1ccc(-n2nc(CO)c(C(=O)NCc3cccnc3)n2)cc1C | 4.4% | 1.9% | -6.0% | -4.9%
Cc1ccc(-c2cc(C(=O)N/N=C/C(Br)=C/c3ccccc3)n[nH]2)o1 | 20µM* | 7.3% | ? | -1.2%
O=C1C(=O)C(c2ccc(O)cc2O)Oc2cc(O)cc(O)c21 (stereo not drawn) | nt | -16.2% | 7.4% | -11.5%
O=C(Nc1ccc(N2CCCCCC2)cc1)c1cccc(S(=O)(=O)N2CCOCC2)c1 | 0.2% | -1.8% | 16.4µM* | -3.1%

Assay outcomes as filed in PubChem.
